Results published in PubChem BioAssay AID1117319 (Southern Research Institute, 2015).
Several values for one entry are separate records, joined by “and”; a condition that tells them apart may be missing. Identical values can stand only once. In all, about 260,000 compounds went through this assay and about 1,500 (0.58%) were called active. About 5% were inconclusive and are not listed.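 Rule for the calls: active = inhibition above a set limit at one or more doses, reproduced on every date tested; inconclusive = results disagree between test dates, or hit never tested in dose response; inactive = the rest.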 Only a sample is shown. Entries with a potency or affinity are not part of this list.

Molecular target: Virion infectivity factor (Human immunodeficiency virus type 1 group M subtype B (isolate BH10)) + Virion infectivity factor (Human immunodeficiency virus type 1 group M subtype B (isolate BRU/LAI)) + Virion infectivity factor (Human immunodeficiency virus type 1 group M subtype B (isolate PCV12)) + Virion infectivity factor (Human immunodeficiency virus type 1 group M subtype B (isolate HXB2)) + DNA dC->dU-editing enzyme APOBEC-3G (Homo sapiens) (UniProt P69720+P69721+P69722+P69723+Q9HC16)
Test: HIV-1 Vif–A3G interaction blockers – biochemical, TR-FRET, GST-Vif 1-94, biotin-A3G peptide, dose response retest, primary screen (AID 1117319);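 note: Vif residues 1-94 fused to GST binding biotinylated APOBEC3G peptide 110-148; 0% = full assay without inhibitor and 100% = GST in place of GST-Vif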
Details: TR-FRET GST-Vif / biotin-A3G peptide binding; active compounds read high

inhibition, inactive:
COc1cccc(CN2CC(C(=O)N(C)CCCC3CCCC3)CCC2=O)c1 (stereo not given) -1.28%
Cc1ccc2[nH]c(=O)c(C(c3nnnn3C3CCCC3)N3CCCc4ccccc43)cc2c1 (stereo not given) 16.5%
CCC(C)(C)n1nnnc1C(c1cc2cc(OC)ccc2[nH]c1=O)N1CCc2ccccc21 (stereo not given) 3.72% and -1.49%
O=c1cc(CSc2nnc(Nc3ccccc3F)s2)nc2sccn12 -10.7%
COc1ccccc1C(CNC(=O)c1ccc(OCc2c(C)noc2C)cc1)N1CCCC1 (stereo not given) 7.05%
COc1cc(C(=O)NCC(c2ccco2)N2CCCC2)ccc1OCc1ccccc1 (stereo not given) 3.67%
Cc1ccc(NC(=O)COC(=O)CN2CCSC2=O)cc1Cl 7.83%
Cc1ccc(/C=N/N=C/c2ccc(C)cc2)cc1 1.03%
Cc1ccc(/C=C2/CNC/C(=C/c3ccc(C)cc3)C2=O)cc1 4.14%
Cc1nc2ccccc2n1CCN1CCOCC1 -1%
COC(=O)c1nn(-c2ccc(Oc3ccccc3)cc2)c(=O)cc1O 2.63%
Nc1ccc(S(=O)(=O)N2CCOCCOCCOCCOCCOCC2)cc1 1.81%
C=C(C)C(=O)OCC(=O)NCc1ccccc1 -3.45%
Oc1ccc(/C=N/NC2=NCCCCC2)cc1 27.5%
Oc1ccccc1/C=N/NC1=NCCCCC1 -2.42%
O=C(O)c1cccc(S(=O)(=O)Nc2cccc(S(=O)(=O)N3CCCCCC3)c2)c1 4%
Cc1cccc(N(Cc2ccccc2F)S(C)(=O)=O)c1 22.4%
Fc1ccc(C2=Nc3cccc4cccc(c34)N2)cc1 -0.82%
c1coc(C2=Nc3cccc4cccc(c34)N2)c1 8.06%
COc1ccc(C2=Nc3cccc4cccc(c34)N2)cc1 -2.87%
CC(C)C1=Nc2cccc3cccc(c23)N1 -3.35%
CC(=C\c1ccccc1)/C=C1/SC(=S)N(CCCC(=O)O)C1=O 2.05%
CC(=C\c1ccccc1)/C=C1/SC(=O)N(CCCC(=O)Nc2ccc(C(=O)O)cc2)C1=O 0.71%
CC(=O)c1ccc(NC(=O)CCCN2C(=O)/C(=C/C(C)=C/c3ccccc3)SC2=S)cc1 4.61%
CC(=C\c1ccccc1)/C=C1/SC(=S)N(CCC(=O)O)C1=O -2.12%
CC1=C(C(=O)N(C)C)C(c2cccs2)NC(=O)N1 (stereo not given) 4.4%
O=C(CS(=O)(=O)c1ccc(F)cc1)N1CCN(c2ccccc2)CC1 -1.09%
Cc1ccc(Nc2ccccc2)cc1 6.07%
c1ccc(Nc2ccccc2)cc1 -0.33%
Cc1cc(NC(=O)CSc2nnc(C)n2-c2ccccc2)no1 1.46%
COC(=O)[C@@H](NC(=O)O[C@H]1C(=O)c2ccc(OC)cc2O[C@@H]1c1ccc2c(c1)OCO2)C(C)C 12.9%
COc1ccc2c(c1)O[C@H](c1ccc3c(c1)OCO3)[C@@H](OC(=O)N[C@H]1CCCc3ccccc31)C2=O 4.66%
CC(OC(=O)CCc1nc2ccccc2[nH]c1=O)C(=O)c1ccccc1 (stereo not given) 6.75%
COC(=O)c1ccc2c(=O)[nH]c(CN3c4ccccc4CC3C)nc2c1 (stereo not given) 8.14%
CC1Cc2ccccc2N1Cc1nc2cc(Cl)ccc2c(=O)[nH]1 (stereo not given) 7.91%
O=C(Cn1cnc2ccccc21)NCCCN1CCOCC1 -5.55%
O=C(NNS(=O)(=O)c1ccccc1[N+](=O)[O-])c1ccc(F)cc1 -0.91%
O=C1NC(=O)/C(=C/c2ccc(N3CCOCC3)o2)N1 12.2%
O=C1NC(=O)/C(=C\c2ccc(Sc3ccc(Cl)cc3)o2)N1 21.1%
Cc1nnc(SCC(=O)NNC(=O)c2ccco2)n1-c1ccccc1 6.15%
Cc1cccc(N2CC(C(=O)Nc3ccccc3N3CCOCC3)CC2=O)c1C (stereo not given) -2.77%
CCn1c(SCC(=O)Nc2cc(C)on2)nnc1-c1ccccc1 -1.57%
CCCCn1c(SCC(=O)Nc2cc(C)on2)nnc1-c1cccnc1 -3.02%
CCc1nc(SCC(=O)c2ccccc2)c2c(=O)n(C)c(=O)n(C)c2n1 -11.9%
CC1(c2ccc([N+](=O)[O-])cc2)NC(=O)N(CC(=O)Nc2cccnc2Cl)C1=O (stereo not given) -4.51%
CC1=CC(C)(C)N2C(=O)C3(C(C#N)=C(N)Oc4cc(O)ccc43)c3cccc1c32 (stereo not given) 4.05%
COc1cc(N=C2C(=O)N3c4c(cccc42)C(C)=CC3(C)C)cc(OC)c1 -3.94%
CN(C)c1oc(-c2ccco2)nc1S(=O)(=O)c1ccc(Br)cc1 10.3%
O=C(NCCc1ccc(F)cc1)c1coc(=O)c(Br)c1 -6.83%
CC(C)CNC(=O)c1coc(=O)c(Br)c1 12.1%
COc1ccccc1NC(=O)c1coc(=O)c(Br)c1 13.2%
Cc1cc(NC(=O)c2coc(=O)c(Br)c2)ccc1C(C)C 10.6%
O=C(Nc1ccc(Br)cn1)c1ccc2ccccc2c1 -12.4%
O=C(Nc1ccc(Br)cn1)c1cccc(C(=O)Nc2ccc(Br)cn2)c1 -16%
CCCN(CC(=O)Nc1ccccc1OC)C(=O)c1ccc2[nH]c3c(c2c1)CC(C)CC3 (stereo not given) 2.48%
C[C@@H]1NC(=O)[C@H](CC(N)=O)NC(=O)c2cc([N+](=O)[O-])cc(I)c2OCC[C@@H](C(=O)NC(CC(=O)O)C(N)=O)NC1=O (stereo not given in full) 10.6%
Cc1csc(SC(C)C(=O)Nc2ccccc2C)n1 (stereo not given) -12.6%
Cc1ccc(C2=NC(C)(C)N=C2SCC(=O)Nc2ccc(Cl)cc2)cc1 2.26%
O=C(NC(=S)Nc1cc(-c2nc3ccccc3[nH]2)ccc1Cl)c1ccc2c(c1)OCO2 6.14%
C[C@H]1CN([C@@H](C)CO)C(=O)CCCn2nncc2CO[C@@H]1CN(C)Cc1ccc(Cl)c(Cl)c1 -0.91%
